The supplement of paper PMC6555819

Key:
Experiment in all cases: PBM binding z-score (relative to random genomic background probes); higher = stronger binding; sequences stand for … in GC…GCGATTGACAGCGTAGAATGAAGG
[1] = test system: FXR:RXRa (NR concentration 270 nM, RXRa partner concentration 90 nM)
How it was run: (§1)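 Probes were double-stranded and carried 34-nt variable regions with direct-repeat seeds, single-nucleotide variants, half-site ablations and random human genomic background sequences, printed on custom Agilent 4×180K protein-binding microarrays. Arrays were incubated 1 h with ligand-free nuclear receptor dimers in PBS pH 7.4, 2% milk, 0.02% Triton X-100, 1 mM DTT, 0.2 mg/mL BSA and 0.4 mg/ml salmon testes DNA. Antibodies against each partner (one per run) detected binding, and scanned fluorescence was regression-normalized. Binding z-scores use the random background probes as reference.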

[2] = test system: LXRa:RXRa (NR concentration 270 nM, RXRa partner concentration 90 nM)
How it was run: as §1

[3] = test system: LXRa homodimer (NR concentration 270 nM)
How it was run: as §1

[4] = test system: LXRb:RXRa (NR concentration 270 nM, RXRa partner concentration 90 nM)
How it was run: as §1

[5] = test system: LXRb homodimer (NR concentration 270 nM)
How it was run: as §1

[6] = test system: PPARa:RXRa (NR concentration 270 nM, RXRa partner concentration 90 nM)
How it was run: as §1

[7] = test system: PPARg:RXRa (NR concentration 180 nM, RXRa partner concentration 90 nM)
How it was run: as §1

[8] = test system: PPARg:RXRa 270nM:90nM, anti-RXR (NR concentration 270 nM, RXRa partner concentration 90 nM)
How it was run: as §1

[9] = test system: PPARg:RXRa 30nM:10nM, anti-RXR (NR concentration 30 nM, RXRa partner concentration 10 nM)
How it was run: as §1

[10] = test system: PPARg:RXRa 90nM:30nM, anti-RXR (NR concentration 90 nM, RXRa partner concentration 30 nM)
How it was run: as §1

Row | Sequence | PBM binding z-score [1] | PBM binding z-score [2] | PBM binding z-score [3] | PBM binding z-score [4] | PBM binding z-score [5] | PBM binding z-score [6] | PBM binding z-score [7] | PBM binding z-score [8] | PBM binding z-score [9] | PBM binding z-score [10]
1 | CGAACTAGGTCACCAGGACAGGGAAGAGGTTGGA | 4.04 | 2.49 | -0.0204 | 1.64 | -0.262 | 5.11 | 8.73 | 6.89 | 4.68 | 6.72
2 | ATATGTAGGTTAGAGTCATTCAGAAAGTAGGGAA | 0.573 | 1.04 | 0.277 | 1.02 | 0.605 | 2.75 | 4.27 | 4.03 | 1.69 | 3.08
3 | CCTACGGGGCCAAGGTCATTGATCAGTCAAAGCA | 3.57 | 3.06 | 0.732 | 2.94 | -0.542 | 3.79 | 2.83 | 3.73 | 1.3 | 2.88
4 | TAGCATAGGTCATGCGGGCCAGTATAGTGTCGGC | 5.29 | 5.13 | 0.874 | 3.33 | -0.127 | 5.22 | 4.08 | 4.44 | 0.97 | 3.18
5 | CCTTACGGGTCAAGGTTGTAGCACGGGTGGTACG | 4.89 | 3.37 | -0.181 | 2.48 | -0.0387 | 4.68 | 4.01 | 4.21 | 1.2 | 3
6 | CCTACAGGGCCAAAGGTCATTGATTCCAATGCTC | 5.3 | 5.24 | 4.04 | 4.71 | 0.781 | 5.51 | 8.97 | 8.45 | 8.14 | 9.99
7 | TAGCCTAGGCCATGGGCCAGTATACCACGCGAAC | -0.747 | -0.914 | -0.864 | -1.07 | -1.23 | -0.56 | 0.326 | -0.0896 | -0.9 | -0.67
8 | TTTCCAAGGTGAAAGGTCGTTGATGCACGCCTTG | 3.56 | 3.59 | 0.323 | 2.79 | 0.0398 | 5.37 | 7.96 | 7.33 | 6.06 | 7.82
9 | AGTCAAAGTTCATCTAGGTAACGAAAGATATGCT | 6.43 | 5.78 | 4.68 | 3.86 | 1.83 | 5.26 | 7.04 | 6.66 | 3.55 | 5.72
10 | AGTCAAAGGTCAGGACGAGGTAACGTAAAGCACG | 7.52 | 5.96 | 0.926 | 4.9 | 1.48 | 6.17 | 8.88 | 7.95 | 4.99 | 7.2
11 | CGAACTAGGTCTCCAGGACAGTGAAGAGGTTGGA | -0.128 | -0.769 | -0.494 | -0.832 | -1.01 | 0.539 | 0.908 | 0.999 | -0.187 | 0.153
12 | AATACAGGGTCATTAGGCCAGAGTAGGTACGAAT | 7.31 | 5.48 | 2.17 | 4.27 | 1.52 | 5.58 | 6.71 | 5.91 | 2.62 | 4.89
